Compounds with a hit are over-represented: about 11% of the library has one in this group of screens.
NIH3T3 tox – cytotoxic compounds in NIH 3T3 cells; AID 1345082; 94,000 tested, 4.3% active; NIH 3T3 viability, CellTiter-Glo ATP luminescence, 48-72 h; Potency, µM (highest dose often 96.7 µM), for inactives: at the highest dose activity change, negative = cytotoxicity, usual class: inhibitors; also: nearly all actives have a fitted effect of over 55% in size
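ATP-dependent luminescence (CellTiter-Glo) served as the viability signal for NIH 3T3 cells treated with compound for 48 or 72 hr at 37 °C.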
Luciferase inh – inhibitors of firefly (Photinus pyralis) luciferase; P08659; purified P. pyralis luciferase, luminescence, biochemical; Potency, µM (top dose mostly 115 µM), actives largely listed as inhibitors; 76,000 tested, 2.5% active; also: nearly all actives have a fitted effect of over 65% in size
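FLuc 10nM, D-luciferin 10uM, ATP 10uM, Mg acetate 10mM, Tris acetate pH 7.5, Tween/BSA; cpd qHTS; enzyme added last; CCD luminescence.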
HEK293 tox – kills HEK 293 cells; 94,000 tested, 6.6% active; Potency, µM (highest dose often 115 µM), inactives show at the top dose activity change, negative = cytotoxicity, hits mostly inhibitors; AID 1345083; HEK 293 viability, ATP luminescence (CellTiter-Glo), 48-72 h; also: nearly all actives have a fitted effect of over 60% in size
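Cells seeded first (HEK 293, 250 cells/well), then compound added by pintool. Incubation ran 48 or 72 hr at 37 degree Celsius. CellTiter-Glo was added and luminescence imaged after 10 min at room temperature.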
NPR1 antag – human Npr1 receptor antagonism; P16066; HEK293 hNpr1 GloSensor cGMP, ANP-stimulated luminescence; Potency, µM (highest dose often 46.3 µM), inactives show at the highest dose activity change, negative = inhibition, most hits filed as inhibitors; 76,000 tested, 1.6% active; AID 1347048; calls by dose curve; also: nearly all actives have a fitted effect of over 60% in size
Target sequence (P16066 whole entry, looked up): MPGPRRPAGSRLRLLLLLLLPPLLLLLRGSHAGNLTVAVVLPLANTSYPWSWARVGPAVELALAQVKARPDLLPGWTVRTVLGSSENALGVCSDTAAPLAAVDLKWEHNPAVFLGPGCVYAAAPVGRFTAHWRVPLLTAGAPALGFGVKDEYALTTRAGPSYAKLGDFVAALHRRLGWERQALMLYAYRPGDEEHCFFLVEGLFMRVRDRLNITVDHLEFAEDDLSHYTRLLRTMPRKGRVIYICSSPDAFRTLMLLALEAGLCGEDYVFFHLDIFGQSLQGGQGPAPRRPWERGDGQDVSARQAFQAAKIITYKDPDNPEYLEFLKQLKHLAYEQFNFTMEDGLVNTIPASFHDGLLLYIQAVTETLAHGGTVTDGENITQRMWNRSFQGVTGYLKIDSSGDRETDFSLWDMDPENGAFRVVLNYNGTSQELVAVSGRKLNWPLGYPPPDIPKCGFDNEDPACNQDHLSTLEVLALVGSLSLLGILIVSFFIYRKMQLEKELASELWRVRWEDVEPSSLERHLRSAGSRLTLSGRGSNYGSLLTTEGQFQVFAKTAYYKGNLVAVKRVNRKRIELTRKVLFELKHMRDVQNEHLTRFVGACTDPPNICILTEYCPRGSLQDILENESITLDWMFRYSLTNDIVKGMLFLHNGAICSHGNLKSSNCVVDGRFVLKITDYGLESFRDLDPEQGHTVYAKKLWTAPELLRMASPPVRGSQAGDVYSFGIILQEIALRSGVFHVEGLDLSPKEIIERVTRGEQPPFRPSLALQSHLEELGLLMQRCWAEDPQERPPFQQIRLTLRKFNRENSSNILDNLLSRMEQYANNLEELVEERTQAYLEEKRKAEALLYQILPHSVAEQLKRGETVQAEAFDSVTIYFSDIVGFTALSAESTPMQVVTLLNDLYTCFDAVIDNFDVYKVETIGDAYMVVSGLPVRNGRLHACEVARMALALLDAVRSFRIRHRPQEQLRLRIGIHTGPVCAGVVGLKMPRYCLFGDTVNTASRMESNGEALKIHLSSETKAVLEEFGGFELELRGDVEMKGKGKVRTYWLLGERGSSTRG
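Compound pre-incubated 30 min at room temperature on GloSensor-loaded HEK293 cells stably carrying hNpr1 and the pGS-40F cGMP biosensor. Stimulation uses hNppA at 0.1 nM final; luminescence is taken at baseline and 20 min post-agonist.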
An asterisk follows results filed as active; [ ] = remark or other dose. Unless noted, calls follow the shape of the dose curve; as a rule, active = well fitted curve in the direction sought with a large enough effect; inconclusive = small, poorly fitted or top-dose-only effect, or another doubt; inactive = no such curve, though single readings can be large; an effect the other way counts as inactive or inconclusive. % is scaled to controls: 0 for no effect and ±100 for the full control effect; potency is read from the fitted curve at half-maximal effect.

Results for CC(=O)N1Cc2ccccc2CC2(CCCN(CCc3ccc(C)cc3)C2)C1 (centres undefined) ?
NIH3T3 tox: -10.6%; HEK293 tox: inconclusive

What do the screens show for `O=c1c2c(n(Cc3cccnc3)n1CCc1ccccc1)CN(CC1CCOC1)CC2` (centres undefined)?
NIH3T3 tox: 44.7µM*; Luciferase inh: inactive; HEK293 tox: -13.6%[172 µM]; NPR1 antag: 2.1%[70.6 µM]

Results for O=C1Nc2ccccc2CC12CCN2Cc1cccc2ccccc12 (centres undefined) ?
NIH3T3 tox: 89.1µM*; Luciferase inh: inactive; HEK293 tox: inconclusive; NPR1 antag: -6.6%[70.6 µM]

What do the screens show for `CC1=C[C@@H](CNCc2ccc(C#N)cc2)[C@H](C(C)C)C[C@H]1Cc1nnc(C(C)(C)C)o1`?
NIH3T3 tox: inconclusive; Luciferase inh: inactive; HEK293 tox: inconclusive; NPR1 antag: -21.8%[70.6 µM]

How did CCCc1noc(-c2cccn3c(CNC(=O)c4ccc(C)cc4)nnc23)n1 do in these assays?
NIH3T3 tox: -17.0%; Luciferase inh: inactive; HEK293 tox: -2.3%; NPR1 antag: -12.4%

How did Cc1cccc(-c2cccc(CN3CCC(NC(=O)c4ccc(Cl)cc4)CC3)c2)c1 do in these assays?
NIH3T3 tox: -21.0%; HEK293 tox: -30.4%

Results for O=C(c1ccc(F)cc1)N1CCN(C(=O)c2cccc(-c3ccccn3)c2)CC1 ?
NIH3T3 tox: -34.2%; HEK293 tox: inconclusive

Results for CC(=O)NC[C@H]1O[C@H](Cc2cc(-c3ccc(F)cc3)on2)CC[C@@H]1O ?
NIH3T3 tox: -7.3%[138 µM]; Luciferase inh: inconclusive; HEK293 tox: -17.3%[172 µM]; NPR1 antag: inconclusive

Results for O=C(c1ccn[nH]1)N1CCCCC1c1nc(CCOCC2CCCC2)no1 (centres undefined) ?
NIH3T3 tox: inconclusive; Luciferase inh: inactive; HEK293 tox: inconclusive; NPR1 antag: 35.5µM*

What do the screens show for `COc1ccc2nc3n(c2c1)[C@@H](CNC(=O)c1ccc(C#N)cc1)COC3`?
NIH3T3 tox: 89.1µM*; Luciferase inh: inactive; HEK293 tox: -11.0%[172 µM]; NPR1 antag: -3.7%[70.6 µM]

Results for COc1ccccc1CCn1cnc(-c2ccccc2)c1-c1cn(C)nc1C ?
NIH3T3 tox: inconclusive; Luciferase inh: inactive; HEK293 tox: 79.4µM*; NPR1 antag: -4.6%

How did CCOc1ccccc1NC(=O)NCCn1c(C)cnc1C1CC1 do in these assays?
NIH3T3 tox: 4.3%; HEK293 tox: inactive

What do the screens show for `CC1=C[C@@H](CNS(=O)(=O)c2ccc(F)cc2)[C@H](C(C)C)C[C@H]1CC(=O)NCCN(C)C`?
NIH3T3 tox: 39.8µM*; Luciferase inh: inactive; HEK293 tox: inconclusive; NPR1 antag: -0.5%

Results for O=C(NCc1ccc(Cl)cc1)c1c[nH]c2cccnc12 ?
NIH3T3 tox: 15.8µM*; HEK293 tox: 35.5µM*

How did COC(=O)N1CCCC(C(=O)N2CCC(c3nc4ccncc4[nH]3)C2)C1 (centres undefined) do in these assays?
NIH3T3 tox: -9.3%; HEK293 tox: -2.1%

Results for CCN1CCN(C(=O)c2cn3cc(-c4ccc(F)cc4)sc3n2)CC1 ?
NIH3T3 tox: -24.5%; HEK293 tox: 1.6%

What do the screens show for `O=C(NC1CCN(c2cc(N3CCOCC3)cnn2)C1)C1CCCC1` (centres undefined)?
NIH3T3 tox: -27.2%; HEK293 tox: -11.0%

What do the screens show for `COc1ccc(-c2nc(C3CC3)nc3c2CN([S+](=O)([O-])c2ccccc2)CC3)cc1`?
NIH3T3 tox: 17.8µM*; HEK293 tox: 2.3%

Results for O=C1NC(=NC2CCCCC2)C2(CCN(Cc3ccsc3)C2)N1c1cccnc1 (centres undefined) ?
NIH3T3 tox: inconclusive; HEK293 tox: 0.1%

How did O=C(NC1CCN(c2ccnc3ccnn23)CC1)c1ccc(Cl)nc1 do in these assays?
NIH3T3 tox: -23.7%; HEK293 tox: inconclusive

Results for COc1ccc(Nc2ccc3c(n2)CN(Cc2ccccc2)C(=O)CO3)cn1 ?
NIH3T3 tox: inconclusive; Luciferase inh: inactive; HEK293 tox: 79.4µM*; NPR1 antag: -24.2%[70.6 µM]

What do the screens show for `CN1CC(=O)N(C2CCCNCC2)Cc2c1ncnc2N1CCC(C#N)CC1` (centres undefined)?
NIH3T3 tox: -3.6%; HEK293 tox: -8.8%

What do the screens show for `Cn1cnc2cc(-c3ccccc3)cc(C(=O)NCc3cccnc3)c21`?
NIH3T3 tox: inconclusive; Luciferase inh: inactive; HEK293 tox: -24.3%[172 µM]; NPR1 antag: -4.9%[70.6 µM]

What do the screens show for `CC(C)c1ccc(CC(=O)N2CCCc3ncc(C(=O)NCCOc4ccccc4)cc32)cc1`?
NIH3T3 tox: inconclusive; Luciferase inh: inconclusive; HEK293 tox: 39.8µM*; NPR1 antag: inconclusive

What do the screens show for `COc1cccc(CNC(=O)c2cc(-c3cccc(C(F)(F)F)c3)nc3c2cnn3C)c1`?
NIH3T3 tox: -3.3%; HEK293 tox: inactive

Results for O=C(Nc1ccccc1F)NC1CCCN(CCn2nc3n(c2=O)CCCC3)C1 (centres undefined) ?
NIH3T3 tox: 0.8%; HEK293 tox: 0.9%

How did O=C1NC(=NC2CCCCC2)C2(CCN(Cc3cccnc3)C2)N1c1cccnc1 (centres undefined) do in these assays?
NIH3T3 tox: 39.8µM*; HEK293 tox: inactive

Results for CCC1Oc2ccc(NC(=O)c3ccc4c(c3)OCO4)cc2CN(Cc2ccccc2)C1=O (centres undefined) ?
NIH3T3 tox: -26.5%; Luciferase inh: inactive; HEK293 tox: 89.1µM*; NPR1 antag: -2.3%

How did O=C(c1nc2cccnc2n(CCc2ccccc2)c1=O)N1CCOCC1 do in these assays?
NIH3T3 tox: -1.9%; HEK293 tox: -3.2%

How did CCc1ccccc1CN1CCC2(Cc3ccccc3CNC2=O)C1 (centres undefined) do in these assays?
NIH3T3 tox: inconclusive; HEK293 tox: 79.4µM*

What do the screens show for `CN1CCN(Cc2ccc(Nc3cnc4ccc(-n5ccnc5)nn34)cc2)CC1`?
NIH3T3 tox: inconclusive; Luciferase inh: inconclusive; HEK293 tox: 50.1µM*; NPR1 antag: -1.1%[70.6 µM]

What do the screens show for `COc1ccc(-c2cn3c(n2)N(C(=O)c2cccs2)CCC3)cc1`?
NIH3T3 tox: 3.2%; Luciferase inh: 35.5µM*; HEK293 tox: inconclusive; NPR1 antag: -3.8%

Screening results as filed in PubChem BioAssay.
